# Several values for one entry are separate records, joined by “and”; a condition that tells them apart may be missing. Equal entries are not always repeated. Results filed as inconclusive are left out. Where a call stands in place of a potency, no number is given. Some structures have more than one record in an assay (separate samples or runs), and their calls can disagree. Activity calls are given as the source filed them. Unless noted, calls come from the whole dose curve; as a rule, active = well fitted curve in the direction sought with a large enough effect in the repeat runs; inconclusive = weak or mixed curves; inactive = no such curve, though single readings can be large; an effect the other way counts as inactive or inconclusive.
# Assays:
# [1] = qHTS assay to identify small molecule agonists of the constitutive androstane receptor (CAR) signaling pathway - cell viability counter screen (AID 1224836); note: nearly all actives have a fitted effect of over 45% in size; note: potency is the fitted concentration of half-maximal effect
# In short: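 Cell viability multiplexed with the CAR agonist screen: CellTiter-Fluor fluorescence after 23 hr at 37 C. HepG2-CYP2B6-hCAR cells got compounds at 15 concentrations with PK11195 at 0.75 uM final.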
# [2] = qHTS assay to identify small molecule antagonists of the constitutive androstane receptor (CAR) signaling pathway - cell viability counter screen (AID 1224837); note: nearly all actives have a fitted effect of over 45% in size; note: potency is the fitted concentration of half-maximal effect
# In short: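 Cells are seeded, rested 4 hr at 37 C/5% CO2, dosed with compound (15-point series) and 50 nM CITCO, incubated a further 23 hr, and then CellTiter-Fluor reagent is added before fluorescence is read. The line is HepG2 with stable hCAR and CYP2B6-2.2kb.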
# [3] = qHTS assay to identify small molecule antagonists of the estrogen related receptor signaling pathway with the pleiotropic PPARgamma coactivator (PGC) from Tox21 10K library - cell viability counter screen (AID 1224840; active = well fitted cell-killing curve with a large enough effect in the repeat runs, not every such curve was filed as active; note: nearly all actives have a fitted effect of over 40% in size; note: potency is the fitted concentration of half-maximal effect)
# In short: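 Cell viability is measured by CellTiter-Fluor fluorescence in PGC/ERR cells that receive compounds after a 6-hour attachment period and are then incubated 17.5 hours at 37 C.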
# [4] = qHTS assay to identify small molecule antagonists of the estrogen related receptor signaling pathway with the pleiotropic PPARgamma coactivator (PGC) from Tox21 10K library (AID 1224841; call rule not given here; note: actives are mostly falling curves and most rising ones were filed inactive; nearly all actives have a fitted effect of over 50% in size)
# In short: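 Cells stably carrying the PGC/ERR reporter, seeded at 2,000 per well, received pin-transferred compounds 6 h post-plating. Exposure lasted 18 h at 37 C. Signal: One-Glo luminescence.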
# [5] = qHTS assay to identify small molecule agonists of the estrogen related receptor signaling pathway with the pleiotropic PPARgamma coactivator (PGC) from Tox21 10K library (AID 1224842); note: nearly all actives have a fitted effect of over 15% in size; note: potency is the fitted concentration of half-maximal effect
# In short: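 PGC/ERR reporter cell line, 2,000 cells per well, incubated 6 h at 37 C before 23 nL compound in DMSO was added. After 18 h at 37 C, One-Glo luminescence read following 30 min at room temperature.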
# [6] = biological target: Thyrotropin receptor (Homo sapiens) (UniProt P16473); test: qHTS assay to identify small molecule agonists of the thyroid stimulating hormone receptor (TSHR) signaling pathway (AID 1224843; calls by dose curve; note: nearly all actives have a fitted effect of over 45% in size)
# Sequence of Thyrotropin receptor (Homo sapiens) (P16473 whole entry, looked up): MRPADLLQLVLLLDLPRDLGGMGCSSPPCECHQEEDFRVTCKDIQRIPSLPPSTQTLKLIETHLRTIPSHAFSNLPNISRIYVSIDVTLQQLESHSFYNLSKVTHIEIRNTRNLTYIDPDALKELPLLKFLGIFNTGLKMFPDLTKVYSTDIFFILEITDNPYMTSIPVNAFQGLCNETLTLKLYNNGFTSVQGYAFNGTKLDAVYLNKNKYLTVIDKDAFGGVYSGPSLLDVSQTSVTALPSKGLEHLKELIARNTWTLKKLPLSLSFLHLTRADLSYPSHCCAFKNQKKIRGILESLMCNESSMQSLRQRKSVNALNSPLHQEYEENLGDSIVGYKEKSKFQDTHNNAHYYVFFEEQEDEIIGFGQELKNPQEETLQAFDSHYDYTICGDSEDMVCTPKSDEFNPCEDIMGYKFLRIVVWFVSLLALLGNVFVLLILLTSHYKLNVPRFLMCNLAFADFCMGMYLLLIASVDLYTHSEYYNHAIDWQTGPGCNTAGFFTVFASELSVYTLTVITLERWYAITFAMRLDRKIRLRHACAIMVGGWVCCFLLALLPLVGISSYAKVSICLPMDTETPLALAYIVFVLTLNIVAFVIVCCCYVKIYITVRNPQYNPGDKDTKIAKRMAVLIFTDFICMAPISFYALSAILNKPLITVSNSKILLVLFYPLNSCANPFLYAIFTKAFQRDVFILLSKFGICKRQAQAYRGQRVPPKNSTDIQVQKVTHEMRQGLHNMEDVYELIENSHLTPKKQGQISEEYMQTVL
# In short: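 HEK293/TSHR, 800 cells/well; cpd 30 min RT; add cAMP-d2 + anti-cAMP-cryptate, 1 h RT; fluorescence read on plate reader. 15-pt titration, n=3.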
# [7] = qHTS assay to identify small molecule agonists of the hypoxia (HIF-1) signaling pathway - cell viability counter screen (AID 1224844; calls by dose curve; note: nearly all actives have a fitted effect of over 50% in size; note: potency is the fitted concentration of half-maximal effect)
# In short: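 Viability counter screen: HRE-bla ME-180 cells plated 5 hrs before compound addition, treated 17 hrs at 37C and 5% CO2, then CellTiter-Glo added after the FRET reporter read; luminescence after 30 min.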
# [8] = qHTS assay to identify small molecule agonists of the hypoxia (HIF-1) signaling pathway (AID 1224846; active = well fitted activation curve with a large enough effect in the signal ratio in the repeat runs, not every such curve was filed as active; the % refers to the signal ratio)
# In short: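 Agonist mode reporter screen. ME-180 cells stably expressing bla under HRE control received test compounds in DMSO for 17 hrs (37C, 5% CO2), and beta-lactamase activity was then detected with the CCF4-AM FRET substrate.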
# [9] = qHTS assay to identify small molecule agonists of H2AX - cell viability counter screen (AID 1224847; calls by dose curve; note: top concentration of the series differs between compounds; nearly all actives have a fitted effect of over 30% in size)
# In short: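 Counter-screen for viability: CellTiter-Glo ATP luminescence read after 3 h compound treatment (15-point titration, 0.76% DMSO final) of CHO-K1 cells at 37C, with 30 min room-temperature reagent incubation.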
# [10] = qHTS assay to identify small molecule antagonists of the estrogen related receptor (ERR) signaling pathway from Tox21 library (AID 1224848); note: nearly all actives have a fitted effect of over 50% in size; note: potency is the fitted concentration of half-maximal effect
# In short: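 Compounds dissolved in DMSO are pin-transferred onto ERR reporter cells (2,000 per well) that have settled for 6 h at 37 C. Plates then incubate 18 h at 37 C before ONE-Glo luciferase reagent and a luminescence read 30 min later.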
# [11] = qHTS assay to identify small molecule agonists of the estrogen related receptor (ERR) signaling pathway from Tox21 library (AID 1224849; calls by dose curve; note: nearly all actives have a fitted effect of over 15% in size); settings: ERR reporter cell line, ONE-Glo luciferase, 18 h
# In short: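 Quantitative HTS in agonist format: NTP ERR cell line, compounds transferred in DMSO after 6 h plating, 18 h incubation at 37 C, ONE-Glo luminescence endpoint.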
# [12] = qHTS RealTime-Glo MT Cell Viability Assay in HepG2 cells - 24 hour (AID 1224867); note: nearly all actives have a fitted effect of over 50% in size; note: potency is the fitted concentration of half-maximal effect
# In short: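 Luminescence read-out: viable HepG2 cells reduce a prosubstrate to a NanoLuc substrate, giving a signal proportional to live cell number. Reads taken at 0, 8, 16, 24, 32 and 40 h of compound exposure at 37 C.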
# [13] = qHTS RealTime-Glo MT Cell Viability Assay in HEK293 cells - 32 hour (AID 1224868); note: nearly all actives have a fitted effect of over 50% in size; note: potency is the fitted concentration of half-maximal effect
# In short: (§1)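 Nonlytic real-time viability readout: viable cells convert prosubstrate to NanoLuc substrate, giving luminescence proportional to live cell number. HEK293, 600 cells/well, compound added after 5 h, continuous culture at 37 C.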
# [14] = A CellTox Green Cytotoxicity Assay to monitor cytotoxicity in HEK293 cells - 0 hour (AID 1224869); note: nearly all actives have a fitted effect of over 50% in size; note: potency is the fitted concentration of half-maximal effect
# In short: (§2)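 Dead-cell fluorescence measured kinetically: asymmetric cyanine dye, HEK293, 600 cells/well, 5 h settle, 23 nL cpd/DMSO, 37 C, reads 0–40 h every 8 h.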
# [15] = qHTS RealTime-Glo MT Cell Viability Assay in HepG2 cells - 40 hour (AID 1224870); note: nearly all actives have a fitted effect of over 50% in size; note: potency is the fitted concentration of half-maximal effect
# In short: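 HepG2 cells (600/well) mixed with RealTime-Glo MT reagent, settled 5 h at 37 C/5% CO2 before compound addition. Nonlytic NanoLuc luminescence from viable-cell prosubstrate reduction read repeatedly during 40 h treatment at 37 C.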
# [16] = A CellTox Green Cytotoxicity Assay to monitor cytotoxicity in HEK293 cells - 40 hour (AID 1224871); note: nearly all actives have a fitted effect of over 45% in size; note: potency is the fitted concentration of half-maximal effect
# In short: as §2
# [17] = qHTS RealTime-Glo MT Cell Viability Assay in HEK293 cells - 16 hour (AID 1224872); note: nearly all actives have a fitted effect of over 50% in size; note: potency is the fitted concentration of half-maximal effect
# In short: as §1
# [18] = biological target: Nuclear receptor subfamily 1 group I member 3 (Homo sapiens) (UniProt Q14994); test: qHTS assay to identify small molecule antagonists of the constitutive androstane receptor (CAR) signaling pathway (AID 1224838);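 note: HepG2 cells stably expressing hCAR with CYP2B6 luciferase reporter stimulated by CITCO; nearly all actives have a fitted effect of over 40% in size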
# Sequence of Nuclear receptor subfamily 1 group I member 3 (Homo sapiens) (Q14994 whole entry, looked up): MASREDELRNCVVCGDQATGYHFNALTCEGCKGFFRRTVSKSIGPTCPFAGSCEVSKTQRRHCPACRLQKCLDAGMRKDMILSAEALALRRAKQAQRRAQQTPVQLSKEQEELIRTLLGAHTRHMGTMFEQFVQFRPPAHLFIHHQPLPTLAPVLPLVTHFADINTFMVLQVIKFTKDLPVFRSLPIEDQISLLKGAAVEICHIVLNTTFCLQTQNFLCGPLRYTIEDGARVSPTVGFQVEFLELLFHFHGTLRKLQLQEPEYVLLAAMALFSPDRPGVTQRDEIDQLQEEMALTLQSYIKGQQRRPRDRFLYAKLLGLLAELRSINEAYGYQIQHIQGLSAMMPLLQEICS
# In short: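 Luminescence from a CYP2B6-2.2kb promoter reporter in hCAR-expressing HepG2 cells reflects CAR signaling. Cells received compounds at 15 concentrations and 50 nM CITCO (final), then incubated 24 h at 37 C/5% CO2.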
# [19] = qHTS assay to identify small molecule agonists of H2AX (AID 1224845; active = well fitted activation curve with a large enough effect in the signal ratio in the repeat runs, not every such curve was filed as active; the % refers to the signal ratio; note: potency is the fitted concentration of half-maximal effect)
# In short: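 Wild-type CHO-K1 cells, plated overnight, exposed 3hr at 37C to 15 concentrations (0.76% DMSO final). Lysed, then HTRF anti-pH2AX (S139) cryptate and anti-H2AX-d2 antibodies, 24 hr room temperature; 665/620 nm emission read.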
# [20] = biological target: Nuclear receptor subfamily 1 group I member 3 (Homo sapiens) (UniProt Q14994); test: qHTS assay to identify small molecule agonists of the constitutive androstane receptor (CAR) signaling pathway (AID 1224839);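 note: HepG2 cells stably carrying human CAR and a CYP2B6 luciferase reporter; nearly all actives have a fitted effect of over 15% in size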
# In short: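 Luminescent ONE-Glo read-out after 24 hr, 37 C exposure of double-stable HepG2-CYP2B6-hCAR reporter cells to a 15-point compound series, in the presence of 0.75 uM PK11195 (final).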
smiles,measurement,setting,value
Nc1nc2c(ncn2COCCO)c(=O)[nH]1,Potency,[1],inactive
same,Potency,[2],inactive
same,Potency,[3],inactive
same,Potency,[4],inactive
same,Potency,[5],inactive
same,Potency,[6],inactive
same,Potency,[7],inactive
same,Potency,[8],inactive
same,Potency,[9],inactive
same,Potency,[10],inactive
same,"activity change, positive = activation",[11]; at 42.5 µM (top of the series),-1.87% (inactive)
same,Potency,[12],inactive
same,Potency,[13],inactive
same,Potency,[14],inactive
same,Potency,[15],inactive
same,Potency,[16],inactive
same,Potency,[17],inactive
CC(C)CCOC(=O)/C=C/c1ccccc1,Potency,[1],inactive
same,Potency,[2],inactive
same,Potency,[18],inactive
same,Potency,[3],inactive
same,Potency,[6],inactive
same,Potency,[7],inactive
same,Potency,[8],inactive
same,Potency,[9],inactive
same,Potency,[13],inactive
same,Potency,[14],inactive
same,Potency,[15],inactive
same,Potency,[16],inactive
COc1cccc2c1C(=O)c1c(O)c3c(c(O)c1C2=O)C[C@@](O)(C(C)=O)C[C@@H]3O[C@H]1C[C@H](N)[C@H](O)[C@H](C)O1,Potency,[1],19.4 µM (active) and 1.19 µM (active)
same,Potency,[2],2.75 µM (active) and 211 nM (active)
same,Potency,[3],27.5 µM (active)
same,Potency,[4],inactive
same,Potency,[5],0.154 µM (active)
same,Potency,[7],553 nM (active) and inactive
same,Potency,[19],0.0391 µM (active)
same,Potency,[9],inactive
same,Potency,[10],inactive
same,"activity change, positive = activation",[11]; at 42.5 µM (top of the series),-0.62% (inactive)
same,"activity change, positive = activation",[11]; at 92.4 µM (top of the series),-74.3% (inactive)
same,Potency,[12],24.7 µM (active)
same,Potency,[13],69.6 nM (active) and 3.4 nM (active)
same,Potency,[14],43.9 µM (active)
same,Potency,[15],19.6 µM (active)
same,Potency,[16],43.9 µM (active) and inactive
same,Potency,[17],6.2 µM (active) and 151 nM (active)
C=CC(=O)Nc1cc2c(Nc3ccc(F)c(Cl)c3)ncnc2cc1OCCCN1CCOCC1,Potency,[1],13.3 µM (active)
same,Potency,[2],13.3 µM (active)
same,Potency,[20],inactive
same,Potency,[3],13.3 µM (active)
same,Potency,[4],inactive
same,Potency,[6],inactive
same,Potency,[7],23.9 µM (active)
same,Potency,[19],inactive
same,Potency,[10],16.8 µM (active)
same,"activity change, positive = activation",[11]; at 42.5 µM (top of the series),-63.1% (inactive)
same,Potency,[12],8.49 µM (active)
same,Potency,[13],9.52 µM (active)
same,Potency,[14],inactive
same,Potency,[15],10.7 µM (active)
same,Potency,[16],10.7 µM (active)
same,Potency,[17],10.7 µM (active)

# Reference: PubChem BioAssay (Tox21)
